PLCg1 inh = inhibitors of human phospholipase C gamma1; 370,000 compounds, 0.84% hits; inhibition, % at 12.2 µM; purified PLC-gamma1, fluorogenic substrate, fluorescence; in the data active = inhibition above about 9.5%
FAS-TE inh = blocks the thioesterase domain of human fatty acid synthase; 360,000 compounds, 0.67% hits; AID 602261; inhibition, % at 15 µM; P49327; recombinant FAS-TE, OMFH fluorogenic substrate, fluorescence endpoint;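 active = compounds whose normalised, plate-corrected inhibition of enzyme fluorescence in the single-dose primary screen is 50% or more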;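 also: 0% = DMSO with enzyme and 100% = substrate without enzyme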
Cardio protect = modulators protecting cardiomyocytes from myocardial damage. AID 588492. 360,000 compounds, 0.63% hits. protection from H2O2 cell death, % at 20 µM. H9c2 cardiomyocytes, H2O2 injury protection, ATPLite, 2 h;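 active = compounds giving at least 50% protection of heart cells from peroxide-induced death in the single-dose screen, raw or plate-pattern-corrected value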;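 also: 0% = DMSO wells with peroxide and 100% = DMSO wells without peroxide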
PLC-beta3 inh = blocks human PLC-beta3 enzyme activity; Purified PLC-beta3, fluorogenic substrate, fluorescence; inhibition, % at 12.2 µM; 370,000 compounds, 0.18% hits; in the data active = inhibition above about 11%;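 also: 0% = median of compound wells on plate and 100% = full blocker control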
* = called active by the depositor; i = inactive; / = no result shown. Hits are enriched below; roughly 2.2% of the tested compounds scored in any of these assays.

SMILES	PLCg1 inh	FAS-TE inh	Cardio protect	PLC-beta3 inh
Cc1cccc(NC(=O)CN(C)S(=O)(=O)c2ccc(Cl)cc2)n1	-1.6	-4.0	-0.1	3.8
c1ccc(CN2CCN(CCCNc3ccc4nnc(-c5ccccc5)n4n3)CC2)cc1	/	4.2	79.0*	/
Cc1cc(C)nc(NS(=O)(=O)c2ccc(NCN3C(=O)c4ccccc4C3=O)cc2)n1	0.5	9.6	4.5	-3.1
Cc1[nH]c(-c2ccccn2)nc(=S)c1Cl	4.4	-8.8	58.6*	-4.8
O=C1NC(Cc2ccc(O)cc2)c2nc3ccc(F)cc3c(=O)n2-c2cc3ccccc3cc21 (stereo unspecified)	-4.0	17.5	95.2*	-3.0
COc1ccc(CNC(=O)C(c2ccc(C)cc2)N(Cc2cccs2)C(=O)c2ccc3c(c2)OCCO3)cc1 (stereo unspecified)	0.3	33.5	61.2*	-0.3
COc1ccc2[nH]c(C(=O)N/N=C/c3ccccc3OC)cc2c1	-204.5	5.6	38.3	-277.2
O=Nc1c(-c2cccc([N+](=O)[O-])c2)nc2ncccn12	2.1	9.6	-5.0	-5.3
CCCCn1c(N)c(N(CCOC)C(=O)c2cccc(N3C(=O)c4ccccc4C3=O)c2)c(=O)[nH]c1=O	-1.0	-2.2	-0.9	-8.2
O=C(CCC(=O)N/N=C/c1cc(Cl)cc(Cl)c1O)NCc1ccccc1	-72.2	28.8	51.8*	-69.1
COc1ccc2c(c1)c(CC(=O)Nc1cc(C)ccc1C)c(C)n2C(=O)c1ccc(Cl)cc1	-3.7	21.4	-7.8	-3.6
CC(C)C[C@@H]1COc2cc(Br)ccc2S(=O)(=O)N1Cc1cn(CC2CCCCC2)nn1	-1.9	/	/	-5.5
CCCOc1ccc2[nH]c(C(=O)N/N=C/c3cc(OC)c(OC)c(OC)c3)cc2c1	-133.9	4.3	59.4*	-176.2
Cc1csc2nc(COC(=O)c3ccc(Cl)c([N+](=O)[O-])c3)cc(=O)n12	1.8	13.4	81.5*	-7.9
C=CCN1C(=O)/C(=C/c2ccc(O)c(OC)c2)S/C1=N/c1nccs1	-358.6	5.6	51.4*	-378.6
CCOC(=O)c1c(C)[nH]c(C)c1C(=O)COC(=O)c1cccnc1SC	9.4	-0.7	5.0	-6.5
CCCCn1c(=NC(=O)c2cccnc2)c(C#N)cc2c(=O)n3cccc(C)c3nc21	-105.1	18.7	54.3*	-131.3
Cc1ccc(N2CC(C(=O)NC3CCCCCC3)CC2=O)cc1 (stereo unspecified)	-3.9	-2.6	2.4	-1.9
O=C(O)c1cc(NC(=O)c2cccc(F)c2)cc(NC(=O)c2cccc(F)c2)c1	-3.2	-3.2	-1.9	-0.4
CCOC(=O)C1CN(S(=O)(=O)c2ccc(C)cc2)c2cc(S(=O)(=O)CC)ccc2O1 (stereo unspecified)	1.9	7.8	2.1	2.1
CC(OC(=O)CCc1nc2ccccc2c(=O)[nH]1)C(=O)Nc1ccc2c(c1)OCO2 (stereo unspecified)	-0.9	-4.4	50.4*	-5.1
COc1cc(OC)cc(C(=O)NNC(=O)c2ccccn2)c1	2.6	-3.8	51.2*	3.0
CC(C)c1ccc(C2(C)NC(=O)N(C(C)C(=O)Nc3ccc(N4CCOCC4)cc3)C2=O)cc1 (stereo unspecified)	6.7	-2.9	-2.4	1.9
COC(OC)C(C)NC(=O)NC(=O)c1ccccc1Cl (stereo unspecified)	1.5	-6.8	-2.7	-5.5
Cn1c(C(=O)Nc2ccc3c(c2)OCCO3)cc2c(=O)n(C)c3ccccc3c21	-12.5	10.0	95.2*	-15.0
SMILES	PLCg1 inh	FAS-TE inh	Cardio protect	PLC-beta3 inh
CN1CCN(C(=O)CCc2nc3ccccc3c(=O)[nH]2)CC1	3.4	-7.5	34.5	-0.6
C[C@H]1[C@@H](c2ccccc2)Oc2ccc(Cl)cc2S(=O)(=O)N1Cc1ccc(Cl)cc1	5.6	/	/	2.8
CC(=O)Nc1c(O)nc(SCC(=O)Nc2c(C)cccc2C)[nH]c1=O	11.8*	-2.9	6.8	11.5*
COc1cccc2cc3c(nc12)C[C@@H]1CCCC(=O)N2CCC[C@@]12C3	-78.5	/	/	-106.7
O=C(O)CCCN1C(=O)C2C3CCC(O3)C2C1=O (stereo unspecified)	5.4	-15.7	-8.5	3.4
O=C(COC(=O)c1ccco1)Nc1ccccc1[N+](=O)[O-]	2.0	-3.0	4.5	0.1
O=C(NNC(=O)c1ccccc1O)c1ccc(S(=O)(=O)Nc2ccccc2)cc1	-2.8	21.1	58.1*	-5.0
COc1ccc(Cc2nnc(N/N=C/c3ccc(O)cc3O)[nH]c2=O)cc1OC	0.3	-8.3	51.9*	-0.9
O=C(CCCn1c(SCC(=O)c2ccc(O)c(O)c2)nc2ccccc2c1=O)NCC1CCCO1 (stereo unspecified)	2.2	-8.6	52.8*	0.7
COCCCNC(=O)C[C@H]1C[C@H](C(=O)N(C(C)C)C(C)C)[C@@]2(C)c3[nH]c4ccc(Cl)cc4c3CCN2C1=O	-1.3	3.1	-15.5	-4.4
COC(=O)c1[nH]c2c(c1C)C(=O)CC(c1cc(OC)ccc1OC)C2 (stereo unspecified)	9.1	-2.3	56.6*	-2.8
O=C(Nc1ncnc2c1C(c1ccccc1)c1c(ccc3ccccc13)O2)c1ccccc1 (stereo unspecified)	-6.6	96.4*	14.5	-6.3
N#CCSc1nc2cc(C(=O)N3CCC(C(N)=O)CC3)ccc2c2nc3ccccc3n12	/	-0.6	51.8*	/
C=CCc1cccc(/C=N/NC(=O)c2ccc3nc[nH]c3c2)c1O	-54.3	13.2	50.0*	-96.8
CC1(C)Oc2cc(N)c([N+](=O)[O-])cc2O1	32.5*	-4.5	17.5	10.2
COc1ccc(-c2cc3ccccc3[nH]2)cc1	-17.6	-2.3	-7.5	-33.7
CN1CCC(N(C)C(=O)CCc2nc3ccccc3c(=O)[nH]2)CC1	-2.2	-8.1	77.6*	-2.8
O=C(NNC(=O)c1ccc2[nH]c(=O)c(=O)[nH]c2c1)c1cccc(Br)c1	-13.9	0.6	1.8	-28.0
N/C(=N\NC(=O)c1sccc1OCc1ccc(Cl)cc1Cl)c1ccccn1	-0.3	-5.5	54.8*	5.9
CCOC(=O)N1CCN(C(=O)c2nn(C)c3c2CSc2ccccc2-3)CC1	2.8	-3.2	-4.6	5.2
Cc1ccccc1N(CC(=O)NCCSCc1ccccc1)S(C)(=O)=O	0.0	0.6	2.6	-8.0
c1ccc(-c2cccc3[nH]cc(-c4ccccc4)c23)cc1	-6.5	/	/	-5.0
COc1ccc(Cc2nc3ccccc3n2CC(=O)N/N=C/c2ccc(C)cc2O)cc1OC	-31.6	-8.3	51.9*	-30.4
Cc1ccc(N(Cc2ccccc2F)S(C)(=O)=O)c(C)c1	0.5	3.5	-5.3	2.3
CCOC(=O)N1CCN(C(=O)C[C@H]2C[C@@]3(C(=O)OC)C(=C[C@H](C(C)C)O[C@@H]3C3CC3)N(Cc3ccc4c(c3)OCO4)C2=O)CC1	2.5	/	/	4.7
CCOC(=O)CNC(=O)N(C)[C@H]1C[C@H]2c3[nH]c4c(-c5ccccc5)cccc4c3CCN2C(=O)[C@H]1[C@H](C)O	-420.6	/	/	i
O=C(COc1ccc(F)cc1)Nc1nc(-c2ccccn2)cs1	-28.8	2.9	58.7*	-25.9

Screening data as filed in PubChem.
